Data reported in PubChem BioAssay (NCI).
The panel holds about 83,000 compounds, 20% with a hit somewhere; the sample as a whole holds those more often.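 Values shown are percent growth following 48 h exposure of cells in 96-well plates to a single concentration of compound; below 10 was considered active.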 The source made the active and inactive calls.

Tested on: HL-60(TB) leukemia
Assay: NCI-60 one-dose screen, 48 h (100 = growth as untreated, 0 = no growth, -100 = all killed)
Details: 10 µM unless noted

Structure (SMILES) | growth
COc1cc(C2CC(c3cc(OC)c(OC)c(OC)c3)=NN2C(C)=O)ccc1OCc1ccccc1 (stereo not given) | 21.5% (inactive)
O=C(CN1CCN(c2ncnc3c2cnn3-c2ccccc2)CC1)Nc1ccc(Cl)cc1 | 58.6% (inactive)
CC(=O)Nc1ccc(-n2cnc3cc(-c4ccc(O)cc4)ccc32)cc1F | -10.2% (active)
COc1ccsc1/C=N/NC(=O)c1[nH]c2ccc(Br)cc2c1-c1ccccc1 | -33.3% (active)
COc1ccc(C2=NN(C(=O)[C@H]3[C@@H](c4ccco4)c4sc(=O)[nH]c4S[C@@H]3C)C(c3ccc4ccccc4c3)C2)cc1 (stereo not given in full) | 2.93% (active)
COc1ccc(C(=O)c2cc(C(C)=O)c3c(C)cc(C)cn23)cc1 | 78% (inactive)
COc1ccccc1NC(=O)N/N=C/c1c[nH]c2ccccc12 | 5.87% (active)
Cn1cc(-c2cc3nc(-c4c[nH]c5ccccc45)cc(N)n3n2)c2ccccc21 | -41.2% (active)
C=C1CCC2C3(C)COC(c4cc(F)cc(F)c4)OC3CCC2(C)C1CC(O)C1=CCOC1=O (stereo not given) | 61.2% (inactive)
COc1csc(/C=N/NC(=O)c2[nH]c3ccc(Br)cc3c2-c2ccccc2)c1 | -42.8% (active)
OCCn1cc(-c2nc3ccc4[nH]ncc4c3c3c2CCCC3)cn1 | 45.2% (inactive)
O=C(Cc1c(-c2ccccc2[N+](=O)[O-])n(-c2ncnc3c2c(-c2ccccc2)c(-c2ccccc2)n3Cc2ccccc2)[nH]c1=O)c1ccc(Cl)c(Cl)c1 | 1.19% (active)
Cc1cnc2ccc(Oc3ccccc3-c3ccccc3)nn12 | 107% (inactive)
Cc1ccc(C(C)C)cc1Oc1cccc(-c2c(-c3ccc(C(F)(F)F)cc3)ncn2C2CCNCC2)n1 | -83.1% (active)
N#C/C(=C/c1ccc(Cl)cc1)c1nnc(NC(=O)c2ccc(-n3c(=O)[nH]c4ccccc4c3=O)cc2)s1 | 98.2% (inactive)
COc1ccc(NC(=O)CSc2nnc(-c3ccc(-c4nc5ccc(Cl)cc5[nH]4)cc3)o2)cc1 | 61.5% (inactive)
CCOC(=O)C1=C(N)N(c2ccccc2)C2=C(C(=O)CC(C)(C)C2)C1c1ccc(Cl)cc1Cl (stereo not given) | 1.24% (active)
S=C(Nc1ccc(OCc2nc3ccc(Cl)cc3[nH]2)cc1)NC1CCCCC1 | -37.1% (active)
Cc1ccc(/C=C/C(=O)c2ccc(S(=O)(=O)NCCNc3nc(N(C)C)nc(N4CCOCC4)n3)cc2)cc1 | 30.7% (inactive)
CC(C)(C)C(=O)c1c2c(c3ccc4c5ccccc5ccc4n13)C(=O)c1ccccc1C2=O | 94.2% (inactive)

Structure (SMILES) | growth
COc1ccc(C2NC(=S)NC(C)=C2C(=O)OC(C)C)cc1OC (stereo not given) | 100% (inactive)
Cn1cc(-c2nc(N)nnc2-c2c[nH]c3ccc(Br)cc23)c2cc(Br)cnc21 | -35.8% (active)
O=c1oc2ccc(-c3ccc(F)cc3F)cc2c(=O)n1-c1ccc(Cl)c(C(F)(F)F)c1 | 1.38% (active)
C#CCOc1ccc(/C=N/Nc2nc(-c3cc4cc(Br)ccc4oc3=O)cs2)cc1OC | 71.1% (inactive)
CC(=O)c1ccc(Nc2nc(SC(C)C)nc(-c3ccccc3)c2C#N)cc1 | 93.6% (inactive)
CN1CCN(Cc2ccc(NC(=O)c3cncc(C#Cc4cnc5ccc(N[C@@H]6CCOC6)nn45)c3)cc2C(F)(F)F)CC1 | -57.9% (active)
COc1cc(/C=C/C(=O)c2ccc(NC(=O)CN3C(=O)NC(C)(c4ccccc4)C3=O)cc2)cc(OC)c1OC (stereo not given) | -11.5% (active)
CC1=NN(C2=NC(=O)C(CC(=O)Nc3ccccc3C(F)(F)F)S2)C(c2ccc(N(C)C)cc2)C1 (stereo not given) | 10.7% (inactive)
O=C1c2ccccc2C(=O)c2c1c(C(=O)c1ccc(Cl)cc1)n1c2ccc2c3ccccc3ccc21 | 109% (inactive)
COc1cc(CNC(=O)C[C@H](C)CCC=C(C)C)ccc1OCc1cn(-c2ccc(Cl)c(Cl)c2)nn1 | 84% (inactive)
Cc1cc(C)nc(/N=C(\N)Nc2ccc(S(=O)(=O)Nc3nc(C)cc(C)n3)cc2)n1 | 94.7% (inactive)
Cc1ccc2sc3c(c2c1)Oc1nc[nH]c(=O)c1C3c1cccc(F)c1 (stereo not given) | 99.3% (inactive)
Cc1ccc(S(=O)(=O)N2CCN(S(=O)(=O)c3oc(-c4ccccc4)nc3C#N)CC2)cc1 | 69.4% (inactive)
O=C(/C=C/Nc1ccc2oc(=O)ccc2c1)c1cc2cc(Br)ccc2oc1=O | 131% (inactive)
O=C(CSc1nnc(-c2c[nH]c3ccccc23)n1-c1ccccc1)Nc1ccc(C(=O)/C=C/c2ccc(Cl)cc2)cc1 | 66.8% (inactive)
O=c1[nH]c2ccc(Cl)cc2cc1CSc1ccc(Nc2nccc(-c3ccc(Cl)cc3)n2)cc1 | 52.4% (inactive)
CCCn1c(O)c(N=Nc2nc(-c3cc4ccccc4oc3=O)cs2)c2cc(Br)ccc21 | 99.3% (inactive)
CCOC(=O)c1ccc(NC(=S)NC(=O)c2cccc(NC(=O)c3ccc(C)cc3)c2)cc1 | 102% (inactive)
COc1cc(CNC(=O)C[C@H](C)CCC=C(C)C)ccc1OCc1cn(-c2ccc(Cl)cc2Cl)nn1 | 95.5% (inactive)
Cn1cc(-c2cc(N)n3nc(-c4c[nH]c5ccc(F)cc45)cc3n2)c2cccnc21 | -54% (active)
